High-throughput results: PubChem BioAssay, National Center for Advancing Translational Sciences (NCATS)
KB-3-1 tox: KB-3-1 parental cell cytotoxicity. KB-3-1 viability, CellTiter-Glo ATP luminescence, 72 h. Potency, µM (top dose mostly 46.1 µM), usual class: cytotoxic. 1.4% of 400,000 active; note: % is set by controls: 0 for no effect and ±100 for the full control effect; nearly all actives have a fitted effect of over 60% in size
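Cells are dispensed, compounds pinned in, plates held at 37 °C for 72 h, then CellTiter-Glo is added and luminescence read after 10 minutes. Cell line: parental KB-3-1 in phenol-red-free DMEM, 10% FBS.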
PINK1 expr mod: changes PINK1 expression; PINK1 immunofluorescence, high-content cytometry, 24 h; 0.2% of 410,000 active; Potency, µM (top dose mostly 76.6 µM), for inactives: at the highest dose activation (PINK1 increase), actives largely listed as activators; AID 624263; active = well fitted activation curve with a large enough effect; inconclusive = small, poorly fitted or top-dose-only effect; cell line not stated here; note: % of control where 0% means no effect; nearly all actives have a fitted effect of over 65% in size
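Compound titrations (5 concentrations, 24 h) on a stable cell line; DMSO and CCCP controls. Endpoint: fixed-cell PINK1 immunofluorescence with mitochondrial, cell and nuclear markers, scanned by microplate cytometer.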
KB-V1 cytotox: kills drug-selected multidrug resistant KB-V1 cells; AID 1347076; 3.4% of 400,000 active; KB-V1 MDR cells viability, CellTiter-Glo, 72 h; Potency, µM (doses to about 46.1 µM), usual class: cytotoxic; note: % is set by controls: 0 for no effect and ±100 for the full control effect; nearly all actives have a fitted effect of over 60% in size
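Cytotoxicity toward P-gp-expressing KB-V1 cells was determined as loss of CellTiter-Glo luminescence after 72 h at 37 degrees C. Compounds were tested in quantitative HTS format across a concentration range, with curves fitted to normalized data.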
SW480 rerep: DNA re-replication induction in SW480 cells. Potency, µM (top dose mostly 46.1 µM), inactives show top-dose re-replication activation, most hits filed as activators. SW480 DNA re-replication, Hoechst DNA content imaging, 48 h. 1.8% of 340,000 active; note: % of control where 0% means no effect; nearly all actives have a fitted effect of over 55% in size
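Readout is total intensity of Hoechst-stained nuclei, excited at 405 nm and collected at 500-530 nm. Compound treatment lasted 48 hr at 37 C in 5% CO2 before staining.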
MCF10A rereplic: inducers of DNA re-replication in MCF 10A breast cells | MCF 10A DNA re-replication, Hoechst nuclear intensity, 48 h | Potency, µM (doses to about 46.1 µM), for inactives: at the highest dose activity, positive = re-replication, most hits filed as activators | 2.9% of 350,000 active; note: % of control where 0% means no effect; nearly all actives have a fitted effect of over 50% in size
Active calls of the source: *; i = inactive; ? = inconclusive; . = not tested or not shown; ! = repeats disagree; [ ] = dose if it differs, or a comment. An excerpt weighted towards active compounds, which were near 6.7% of everything screened. Unless noted, calls come from the whole dose curve; as a rule, active = well fitted curve in the direction sought with a large enough effect; inconclusive = small, poorly fitted or top-dose-only effect, or another doubt; inactive = no such curve, though single readings can be large; an effect the other way counts as inactive or inconclusive. Potency is the fitted concentration of half-maximal effect.

SMILES | KB-3-1 tox | PINK1 expr mod | KB-V1 cytotox | SW480 rerep | MCF10A rereplic
COc1cc(S(=O)(=O)n2ccc(C)n2)c(C)cc1C | i | 1% | i | . | .
COc1cc(Cl)c(CN2CCOc3ccc(CN4CCCCC4CO)cc3C2)cc1OC (stereo not drawn) | . | -1% | . | . | .
O=C(O)c1ccc(N/N=C/c2ccc(-c3cc(Cl)ccc3Cl)o2)cc1 | i | ? | ? | 12µM* | 2.1µM*
O=C(NCC1Cc2cccc(-c3nccs3)c2O1)c1ccnc(Cl)c1 (stereo not drawn) | . | 1% | . | . | .
CC(C)NS(=O)(=O)c1ccc(OCC(=O)NCC2CCCO2)c(Cl)c1 (stereo not drawn) | i | -3%[38.3 µM] | ? | 1% | -5%
CCN1CCCC1CNCc1cc2c(OC)c(OC)c(OC)cc2nc1N(C)C (stereo not drawn) | . | 0% | . | . | .
CCOC(=O)c1sc(NC(=O)CC)nc1C | i | 2% | i | -4% | ?
Cn1cc(C(=O)N2CCCC(Nc3ccc(F)cc3)C2)c2ccccc21 (stereo not drawn) | i | 2% | i | -1% | -1%
Nc1nc(=S)[nH]c2n[nH]nc12 | i | 0% | i | . | .
CC(C)C(=O)N1CCN(c2ccccc2NC(=O)COc2ccc(C3CCCCC3)cc2)CC1 | . | 0% | . | ? | 18µM*
Cc1ccc(CS(=O)(=O)c2ncc(Cl)c(C(=O)Nc3ccc(OC(F)F)cc3)n2)cc1 | 23µM* | -1% | 18µM* | ? | 7.3µM*
O=C(COC(=O)c1cccc2ccccc12)NCCCc1ccccc1 | i | 0% | i | . | -5%
COc1cc(C(=O)N2CCCN(c3nc4cc(C)ccc4cc3C#N)CC2)cc(OC)c1OC | i | 4%[38.3 µM] | 18µM* | -5% | ?
CCOC(=O)c1cccc(NC(=O)c2ccc3nc(Cc4ccccc4)oc3c2)c1 | ? | 2% | ? | . | .
CCCCN(C(=O)NCCCCCCNC(=O)N(CCCC)C1CCS(=O)(=O)C1)C1CCS(=O)(=O)C1 (stereo not drawn) | i | 1% | ? | -2% | -2%
CCOCCCNC(=O)/C(C#N)=C/c1cc(OC)c(O)c([N+](=O)[O-])c1 | 7.3µM* | 4% | 5.8µM* | ? | 4.6µM*
COc1cc2ccccc2cc1C(=O)Nc1ccc(Cc2ccncc2)cc1 | 18µM* | 4%[38.3 µM] | 9.2µM* | 18µM* | 21µM*
CCCCSc1nc2sc3c(c2c(=O)n1-c1ccccc1)CCN(C)C3 | i | 2% | i | 23% | ?
O=C(Nc1nc(-c2ccc3ccccc3c2)cs1)C1CCN(S(=O)(=O)c2cccs2)CC1 | 4.6µM* | -1% | 2.6µM* | -137% | -43%
CCOC(=O)c1c(NC(=O)Cc2cccs2)sc(C(=O)NC2CCCC2)c1C | i | 10% | i | -9% | 25%
CC(C)Oc1ccc(C(=O)CCN2CCOCC2)cc1 | i | 5% | ? | ? | ?
Cc1ccc(NC(=O)c2ccccc2NS(=O)(=O)c2ccc(Cl)s2)cc1 | 10µM* | 20µM* | 7.3µM* | ? | 9.2µM*
CCC(=O)NC(c1ccc(OC)cc1)c1cc(Cl)c2cccnc2c1O (stereo not drawn) | ? | -1% | i | 0.52µM* | 11%
COc1ccc(CN(CC(=O)NC2CCCC2)C(=O)CN2C(=O)COc3ccccc32)cc1 | i | 3% | i | -2% | 2%
COc1ccc(C(=O)/C=C/c2cn(CC(O)CN3CCOCC3)c3ccccc23)cc1 (stereo not drawn) | i | -1% | i | 15µM* | 15µM*
SMILES | KB-3-1 tox | PINK1 expr mod | KB-V1 cytotox | SW480 rerep | MCF10A rereplic
C=C(C)COc1ccc(-c2n[nH]c(C)c2-c2ccc(OC)cc2)c(O)c1 | ? | 21% | ? | ? | 21µM*
CCc1ccccc1NC(=O)C1CCCN(C(=O)c2cnn(-c3ccccc3)c2-n2cccc2)C1 (stereo not drawn) | i | 0% | i | . | .
O=S(=O)(Nc1ccc(N2CCCCC2)cc1)c1ccccc1 | i | 11% | 21µM* | 20% | 11%
CC1(C)CC(=O)C=C(NCc2cccc(C(F)(F)F)c2)C1 | i | 2% | ? | 9.2µM* | -5%
CCn1c(SCC(=O)Nc2ccc3c(c2)oc2ccccc23)nnc1-c1ccc(N)cc1 | ? | -2% | 18µM* | ? | ?
COc1cc(=O)n2c(c1C(=O)N(C)Cc1ccsc1)CCN(Cc1cnn(C)c1C)CC2 | . | 2% | . | . | .
COc1cc(S(=O)(=O)N2CCC(O)(c3cccc(C(F)(F)F)c3)CC2)ccc1-n1cnnn1 | i | 5%[38.3 µM] | ? | ? | 7.3µM*
O=C(N/N=C/c1ccc(Cl)c([N+](=O)[O-])c1)c1ccc2c(c1)OCCO2 | i | 3% | i | ? | 0%
c1ccc(-c2nc(-c3ccccn3)no2)cc1 | 9.2µM* | -3%[38.3 µM] | 16µM* | 2% | ?
CCOC(=O)N1CCN(Cc2ccc3c(c2)CN(C(=O)c2cc(-c4ccccc4)no2)CCO3)CC1 | . | -1% | . | . | .
CC1(C(=O)Nc2cccc3ccccc23)CCN1C(=O)C1(c2ccccc2)CCCC1 (stereo not drawn) | i | 3% | i | . | .
Cc1ccc(CNC(=O)C(=O)NCCC2CCCCN2S(=O)(=O)c2ccc(C)cc2)cc1 (stereo not drawn) | i | -2% | 3.7µM* | ? | ?
Cc1cccc2c1-c1sc(C(=O)Nc3nccs3)cc1CO2 | i | 5% | i | 7.3µM* | 3.7µM*
CCc1nc2sc(C#N)c(N)c2c2c1CCCC2 | i | -3%[38.3 µM] | i | 2% | 22%
O=S(=O)(c1ccc(Cl)cc1)N1CCC(O)(CN2CCN(Cc3ccccc3)CC2)CC1 | i | 0% | i | 0% | 20µM*
CCOC(=O)c1cnc(SCc2nc(N)nc(Nc3ccc(C)cc3)n2)nc1N | ? | 5% | ? | ? | 10µM*
